This is part of a sample that, as a whole, favours compounds with a hit. Of some 79,000 tested, about 15% had one in any assay. Rule as the data show it: active = growth inhibition above about 70%; inactive = the rest.
Legend:
[1] = NCI Yeast Anticancer Drug Screen. Data for the rad50 strain (AID 155);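 also: 0% = growth of vehicle-only cultures of the same strain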; conditions: S. cerevisiae rad50 strain growth inhibition; at 50.0 µM; stronger effect = higher value
Summary of the method: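 Vehicle-treated cultures provide the reference for the growth inhibition reported for compound-exposed, repair-deficient yeast.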

[2] = NCI Yeast Anticancer Drug Screen. Data for the mec2-1 strain (AID 157); conditions: S. cerevisiae mec2-1 strain, at 50.0 µM, stronger effect = higher value
Summary of the method: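 Using mec2-1 yeast: add compound, measure growth, express inhibition versus vehicle-treated cultures.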

[3] = NCI Yeast Anticancer Drug Screen. Data for the sgs1 mgt1 strain (AID 161);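 also: 0% = growth of cultures given vehicle only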; conditions: S. cerevisiae sgs1 mgt1 strain, at 50.0 µM, stronger effect = higher value
Summary of the method: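 Compounds are added to genetically altered yeast, and growth is compared with cultures given vehicle alone to give percent inhibition.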

[4] = NCI Yeast Anticancer Drug Screen. Data for the cln2 rad14 strain (AID 165);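 also: 0% = growth equal to vehicle treated cultures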; conditions: S. cerevisiae cln2 rad14 strain, at 50.0 µM, stronger effect = higher value
Summary of the method: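 Yeast strain cln2 rad14, bearing defects in cell cycle control and DNA repair, serves as the test system; values reflect growth inhibition compared with vehicle.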

[5] = NCI Yeast Anticancer Drug Screen. Data for the bub3 strain (AID 167); conditions: S. cerevisiae bub3 mutant strain, at 50.0 µM, stronger effect = higher value
Summary of the method: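 Mutant yeast screening strain plus compound; vehicle-treated cultures serve as the 0% inhibition reference.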

[6] = NCI Yeast Anticancer Drug Screen. Data for the mlh1 rad18 strain (AID 175); conditions: S. cerevisiae mlh1 rad18 strain growth inhibition; at 50.0 µM; stronger effect = higher value
Summary of the method: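 Steps: expose repair-defective yeast to compound; measure growth; express inhibition against vehicle-treated controls.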

Measured: growth inhibition

O=CNCC1(c2ccccc2)CCN(Cc2ccccc2)CC1
inactive: [1] -2.4% | [2] -23.8% | [3] 3.4% | [4] 2.05% | [5] 3.55% | [6] 8.45%

O=C(O)C1(C(=O)O)CCCCC1.[NH-]CC1(C[NH-])CCCCC1.[Pt+2]
inactive: [1] 21.8% | [2] 9.95% | [3] 27.8% | [4] 21.1% | [5] 5.85% | [6] 14.9%

Cc1ccc(S(=O)(=O)N(CCCc2c(Cl)nc(N)nc2Cc2ccccc2)c2ccccc2)cc1
inactive: [1] -9.75% | [2] -16.5% | [3] -17.2% | [4] -73.8% | [5] -0.8% | [6] -4.65%

CCOC(=O)c1c(C)[nH]c(=S)c(C#N)c1-c1cccc2ccccc12
inactive: [1] -10% | [2] 9.45% | [3] 38% | [4] -12.6% | [5] 17.8% | [6] -31.3%

O=C(O)COc1c(F)cc(F)cc1Cl
inactive: [1] 18.1% | [2] 1.9% | [3] 18.4% | [4] -1.05% | [5] 12% | [6] 7.35%

COc1cc(C(CC#N)CC#N)cc(OC)c1OC
inactive: [1] -3.4% | [2] -15.8% | [3] 25.8% | [4] 6.45% | [5] 8.95% | [6] 8%

Nc1nc2[nH]c(=O)c(C(=O)O)nc2c(=O)[nH]1
inactive: [1] 8.35% | [2] -6.15% | [3] -5.05% | [4] -16.6% | [5] 10.4% | [6] -11.6%

O=S1(=O)C=C(Br)CO1
inactive: [1] -4.65% | [2] 1.75% | [3] -2.5% | [4] -17.4% | [5] -20.6% | [6] -15.7%

CCCCCC(=O)NC(=O)Nc1ccccc1OC
inactive: [1] -13.6% | [2] -1.05% | [3] -4.35% | [4] -24.1% | [5] 0.65% | [6] -1.55%

O=C(/C=C/c1cccc([N+](=O)[O-])c1)Nc1cccnc1
inactive: [1] 7.55% | [2] -1.35% | [3] 38.9% | [4] -11.8% | [5] 29.9% | [6] 24.1%

CCO/C=C1/N=C(c2cccc3ccccc23)OC1=O
inactive: [1] 3.15% | [2] -1.5% | [3] 5.7% | [4] -64.2% | [5] -1.85% | [6] 5.55%

c1ccc(C2=NCCN2)nc1
inactive: [1] 8.1% | [2] 0.9% | [3] -5.7% | [4] -1.15% | [5] 0.65% | [6] 6.55%

CN1NC(c2ccccc2)NN(C)C1=S
inactive: [1] -19.8% | [2] -25.6% | [3] -12% | [4] -16.6% | [5] -4.45% | [6] 3.05%

C=C1C2CC[C@@]3(CC[C@@H]4[C@@]5(C)CCC[C@@]4(CN4CCO[C@H]45)[C@@H]3C2)[C@@H]1O
inactive: [1] -2.4% | [2] -5.9% | [3] 11.1% | [4] 25.9% | [5] 11.2% | [6] -5.5%

O=C(c1ccc(Cl)cc1Cl)N1CCCCC1
inactive: [1] 1.45% | [2] -6.15% | [3] 1.75% | [4] -1.25% | [5] 4.9% | [6] 0.15%

COC1C(=O)CCC2(CO2)C1(O)C1(C)OC1CC=C(C)C (configuration not stated)
inactive: [1] -22.9% | [2] -34.4% | [3] -31.6% | [4] -5.2% | [5] -28.2% | [6] -25.8%

COc1ccc([N+](=O)[O-])c2ncncc12
inactive: [1] -14.4% | [2] -12% | [3] 0.8% | [4] 6.6% | [5] -10.9% | [6] 20.6%

Clc1ccc(CSCSCc2ccc(Cl)cc2)cc1
inactive: [1] 5.95% | [2] -15.3% | [3] 10.8% | [4] -40.9% | [5] 19.6% | [6] 4.3%

Fc1ccccc1-c1nnc(-c2ccc3ccccc3c2)o1
inactive: [1] 33.1% | [2] 14.8% | [3] 32.4% | [4] 23.9% | [5] 40.5% | [6] 14.7%

COC(=O)C1CCC=CC1OC(C)=O (configuration not stated)
inactive: [1] 1.65% | [2] -12.6% | [3] 2.6% | [4] 4.45% | [5] 5.25% | [6] 3.2%

CNc1ccccc1C(=O)N/N=C\c1ccc(Cl)cc1Cl
inactive: [1] -7.75% | [2] -4.9% | [3] -1.3% | [4] -2.85% | [5] -10.1% | [6] -5.15%

COC(=O)/C(C#N)=C/NC(=S)Nc1ccccc1
inactive: [1] -48.1% | [2] -0.85% | [3] -44.5% | [4] 11.2% | [5] -26.3% | [6] -33.2%

Cc1nc2nncn2c(=O)[nH]1
inactive: [1] 9.35% | [2] -0.4% | [3] 31.8% | [4] 15.4% | [5] 6.1% | [6] 17.9%

Cc1cn(C2CC(N)C(C(=O)NCC(=O)O)O2)c(=O)[nH]c1=O (configuration not stated)
inactive: [1] -19.9% | [2] -54.5% | [3] -0.6% | [4] 2.65% | [5] -40.1% | [6] -26.1%

O=C(NCc1ccco1)Nc1ccc(Cl)cc1
inactive: [1] -29.5% | [2] -0.8% | [3] 0.6% | [4] -51.4% | [5] 14.5% | [6] -2.7%

CC(=O)Oc1ccc2c(c1)CCC1C2CCC2(C)CC(OC(C)=O)CC12 (configuration not stated)
inactive: [1] 12.4% | [2] -10.3% | [3] -19.2% | [4] 2.95% | [5] 0.8% | [6] -21.8%

COc1ccc(C)cc1N
inactive: [1] 19.2% | [2] -5.3% | [3] -1.15% | [4] 24.4% | [5] -3.2% | [6] 24.4%

CCCC(C(O)CC)[N+](=O)[O-] (configuration not stated)
inactive: [1] 8.65% | [2] -16.1% | [3] 11.7% | [4] 5.35% | [5] -6.25% | [6] 21.6%

O=NN(CCOS(=O)(=O)c1ccc(Br)cc1)C(=O)NC1CCCCC1
inactive: [1] 32% | [2] 9.25% | [3] 18.6% | [4] 28.6% | [5] -1.95% | [6] 25.2%

N#Cc1cccc(Br)c1
inactive: [1] -11.9% | [2] -15.8% | [3] -1% | [4] -11.4% | [5] -14.9% | [6] 13.1%

Cc1cc(N(CCC#N)CCC#N)ccc1/C=C1N=C(/C=C/c2ccccc2)N(c2ccc(S(N)(=O)=O)cc2)C\1=O
inactive: [1] 0.75% | [2] -0.2% | [3] -18.8% | [4] 0.6% | [5] -21.1% | [6] -3.9%

N#CCC(=O)c1ccc(N)cc1
inactive: [1] 16.1% | [2] -19.6% | [3] 2.2% | [4] 13.9% | [5] -11% | [6] 13.4%

CC12C(=O)NC(c3ccccc3)(c3ccccc31)C1C(=O)N(C(N)=O)C(=O)C12 (configuration not stated)
inactive: [1] 13.9% | [2] 7.35% | [3] 25.6% | [4] -3.05% | [5] -15.2% | [6] 4.4%

O=[N+]([O-])c1ccc(N/N=C2/C(=C/c3cccc4ccccc34)CCc3ccccc32)c([N+](=O)[O-])c1
inactive: [1] -13.6% | [2] -16.3% | [3] -20.8% | [4] -32.5% | [5] 37.5% | [6] -19.6%

CCOC(=O)c1ccc(NC(=O)CNC2CCCCC2)cc1
inactive: [1] -0.05% | [2] -8.7% | [3] -3.2% | [4] -40.8% | [5] 4.55% | [6] -26.1%

Cn1nc(-c2ccccc2)c(C(=O)/C=C/c2ccc(Cl)cc2)c(N2CCCC2)c1=O
inactive: [1] -5.1% | [2] -1.5% | [3] -4.9% | [4] -5.95% | [5] 14.8% | [6] -10.1%

Cc1cc(Cl)ccc1OCCCC(=O)NC(Cc1ccccc1)C(=O)O (configuration not stated)
inactive: [1] 4.85% | [2] 8.95% | [3] -2.15% | [4] 27.5% | [5] -4.2% | [6] 0%

O=C(NCc1ccccc1)C1C2CCC(C2)C1C(=O)NCc1ccccc1 (configuration not stated)
inactive: [1] -0.85% | [2] 50.8% | [3] -1.95% | [4] -2.35% | [5] 22.9% | [6] -6.35%

Cc1cc(=O)c2cc(Br)cc(Br)c2[nH]1
inactive: [1] 11.8% | [2] -13.8% | [3] 8.3% | [4] 0.05% | [5] 9.85% | [6] 12%

CCSC1OC(C(COC(C)=O)OC(C)=O)C(OC(C)=O)C1NC(=O)OCc1ccccc1 (configuration not stated)
inactive: [1] -0.05% | [2] 5.75% | [3] -4.5% | [4] 7.2% | [5] 1% | [6] -18.1%

NNc1ccc(C(=O)O)cc1
inactive: [1] -3.6% | [2] 12.1% | [3] -2.1% | [4] 11% | [5] -2.35% | [6] -4.9%

COC(=O)C(CCc1ccc([N+](=O)[O-])cc1)(CCc1ccc([N+](=O)[O-])cc1)C(=O)OC
inactive: [1] 19.2% | [2] 3.25% | [3] 4.15% | [4] -17.9% | [5] 24.2% | [6] 34.9%
